The OligoGym collection

The sequences below were run against EPHA8 (assay: pooled miR-30 sensor sort-seq; sequence = guide strand). Conditions: shRNA.
Note: reference of the scale not given here.

Row | Sequence | sensor-assay potency score (higher = more potent)
1 | ATTTTCTCGATGTGGATCCTAG | -0.272
2 | TAGCCGGCACTGCACACGCATT | -1.71
3 | TTTCCCGGTCTCCACCTCCATG | -1.71
4 | TCCATTCTGATAGTGCATCTTC | -0.518
5 | TTGACGGATCACCACCACCTGG | -1.47
6 | TCTCGTAGTACTTGATCTCATA | -1.09
7 | ATGAGCGTCAGGCAGATCCAGA | -1.66
8 | TGATAGTGCATCTTCTCCTCGT | 0.0465
9 | TTGTCCTTCTCGTAGTACTTGA | -0.781
10 | TAGTACTTGATCTCATACTCCA | -0.186
11 | TGCATCTTCTCCTCGTCCGAGT | -1.08
12 | TCTGATAGTGCATCTTCTCCTC | 0.0792
13 | TTCTCGTAGTACTTGATCTCAT | -0.461
14 | TTTGAGGAACTGGCTTTCTTGT | -1.09
15 | TCTGTCTCTCCGTGTAGCCGGC | -0.777
16 | TTGATCTCAGCATAGACGCGCC | -0.595

These sequences were tested against EPHB3 in the same assay as above. Conditions: shRNA.

Row | Sequence | sensor-assay potency score (higher = more potent)
17 | TTCATCTGGCTGGTCACTGTGG | -0.423
18 | TTGCAGTAGAGCTTGAGTGGCA | -0.145
19 | TAGCAGAAGTGAACTTCCGATA | -0.801
20 | AACTGGTGTAGGTAGGATCGGA | -0.385
21 | TCGTAGTCCAGGATGACTCCGT | -0.375
22 | TTGTACAGGAGGTCATCCCGGC | -0.315
23 | TGAGGTTTCATTCACATTGGAG | -0.889
24 | TATGACAGCACCAAGGGCGGGG | -0.054
25 | ATTGCGGATGAGCTTGTCCAGG | -1.31
26 | TCACATTGGAGATCACACCTCG | 0.593
27 | TACTTCATCTCGTAGTCCAGGA | -0.409
28 | TTGCAGATGACATTGTACAGGA | -0.122
29 | TTGTTCTGGCTTGACTCGCGCA | -0.743
30 | TTACACACCTGGTATGTGCGGA | 0.227
31 | TTGCTGTTGACAAGGATGTTGC | -0.897
32 | TTGAGCTCCACGTAGACCCGCT | 0.189
33 | ATGACAATTCCGTAGCTCCAGA | -1.32
34 | TACTGCTGCAGCTTCTCCGTGT | 0.38
35 | TTGTCATCACAGCGTGAGCAGG | -1.61
36 | TCTCCGTGTACTCCGAATCAGA | -1.2
37 | TTGTGGTCTCAAACTCGGCAGG | -1.08
38 | TAGTCCAGGATGACTCCGTTGG | -0.557
39 | TCACCAACTGTCGTGAAGGTTG | -0.896
